Measured values: the supplement of paper PMC12669797
± gives the standard deviation of the averaged measurements.

system: TOV-21G; test: cell viability relative to DMSO control (MTS) (fraction of DMSO control); higher = more viable cells / less growth inhibition; conditions: 10 µM; 48 h
Procedure, shortened: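 After 24 h of growth in 96-well plates at 5000 cells per well, TOV-21G and ES2 clear cell carcinoma cells were treated for 48 h with a 367-compound […] library at 10 µM final concentration. Cell viability was measured by MTS assay and expressed relative to vehicle control wells as a fraction.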

Compound	cell viability
Oc1c2ccccc2c2c3c(cccc13)N=N2	0.65 ± 0.023
CCCCOc1cc(CC2CNC(=O)N2)ccc1OC (stereo not given)	0.999
O=c1oc2c(O)c(O)cc3c(=O)oc4c(O)c(O)cc1c4c23 [Ellagic acid]	0.935
O=C(O)c1cc(NCc2cc(O)ccc2O)ccc1O [Lavendustin C]	1.17
COC(=O)Nc1nc2cc(C(=O)c3cccs3)ccc2[nH]1 [Nocodazole]	0.464
O=C(Nc1cccc(NC(=O)c2cccc(O)c2O)c1)c1cccc(O)c1O	0.302
c1ccc2c(-c3cnn4cc(-c5ccc(N6CCNCC6)cc5)cnc34)ccnc2c1	0.344
COc1cc([C@@H]2c3cc4c(cc3[C@@H](O[C@@H]3O[C@@H]5CO[C@@H](C)O[C@H]5[C@H](O)[C@H]3O)[C@H]3COC(=O)[C@H]23)OCO4)cc(OC)c1O [Etoposide (VP-16)]	0.658
Cc1ccc(Nc2nccc(N(C)c3ccc4c(C)n(C)nc4c3)n2)cc1S(N)(=O)=O [pazopanib]	0.864
Nc1nc2c(nc(Sc3ccc(Cl)cc3)n2C2O[C@@H]3CO[P+](O)(S)OC3[C@@H]2O)c(=O)[nH]1 (stereo not given in full)	0.856 ± 0.084
